Assay [1] has as its target Muscarinic acetylcholine receptor M1 (Rattus norvegicus) (UniProt P08482). Briefly: qHTS Assay for Antagonists of Acetylcholine Muscarinic M1 Receptor: Kinetic Measurement of Intracellular Calcium Response (AID 943). Also: nearly all actives have a fitted effect of over 75% in size. Also: potency is read from the fitted curve at half-maximal effect. The method, boiled down:
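Antagonism measured as reduction of carbachol-evoked (EC80, 100 nM final) calcium flux in rat M1-CHO cells after 10 min compound exposure. Fluo-4 signal read kinetically; ratio of maximal to basal fluorescence.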
A general note: qHTS replaces the single test concentration by a dilution series.

For assay [2] the target is unchanged. The assay can be described thus: qHTS Assay for Antagonists of Acetylcholine Muscarinic M1 Receptor: Measurement of IP-One Response (AID 944). Also: nearly all actives have a fitted effect of over 75% in size. Also: potency is read from the fitted curve at half-maximal effect. The method, boiled down: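 IP1 accumulation measured via TR-FRET between d2-IP1 and Eu-cryptate anti-IP1 antibody after carbachol (200 nM, EC80) stimulation for 30 min; rat M1-transfected CHO cells received compound 10 min before agonist.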

The target in assay [3] is Cytochrome P450 2C9 (Homo sapiens) (UniProt P11712). Briefly: qHTS Assay for Inhibitors and Substrates of Cytochrome P450 2C9 (AID 883). Also: nearly all actives have a fitted effect of over 60% in size. Also: potency is read from the fitted curve at half-maximal effect. The procedure, abridged: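 Human CYP2C9 (10nM) with Luciferin-H at 100uM (its KM) in 25mM KPO4; compound preincubated 10 min at 37C, then NADPH regeneration for 60 min at 37C. Luciferin read by luminescence after detection reagent; normalized to 57uM sulphaphenazole as full inhibition.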

Assay [4] addresses Cytochrome P450 2D6 (Homo sapiens) (UniProt P10635). Briefly: qHTS Assay for Inhibitors and Substrates of Cytochrome P450 2D6 (AID 891). Also: nearly all actives have a fitted effect of over 60% in size. Also: potency is read from the fitted curve at half-maximal effect. The procedure, abridged:
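Luminescent read-out of luciferin formed by 5 nM human CYP2D6 demethylating 30 uM Luciferin-ME EGE (Km level) over 60 min at room temperature after NADPH regeneration addition. Data normalized to full inhibition by 1.43 uM quinidine.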

Assay [5] addresses Pyruvate kinase PKM (Homo sapiens) (UniProt P14618). The assay can be described thus: qHTS Assay for Activators of Human Muscle Pyruvate Kinase (AID 954; active = well fitted curve in the direction sought with a large enough effect, not every such curve was filed as active). The method, boiled down:
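A coupled luminescent readout tracked ATP made from ADP by purified PKM2. Final conditions included 0.1 nM enzyme, PEP and ADP at 0.5 and 0.1 mM, pH 7.2 imidazole buffer with BSA, and a one-hour room-temperature reaction.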

Assay [6] addresses Rap guanine nucleotide exchange factor 3 (Homo sapiens) (UniProt O95398). The assay can be described thus: Confirmatory qHTS for antagonist of cAMP-regulated guanine nucleotide exchange factor 3 (EPAC1) (AID 1645880). Also: nearly all actives have a fitted effect of over 55% in size. The method, boiled down: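 Released BODIPY-GDP fluoresces less than Rap1-bound BODIPY-GDP; the signal is followed at 480/540 nm at 5-min intervals over 30 min, after 5 min at room temperature. Reactions contain 100 nM EPAC1, 250 nM RAP1B-BODIPY-GDP and 50 uM GDP; results are normalized to ATA and DMSO.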

The target is the same in assay [7]. Briefly: Confirmatory qHTS for agonist of cAMP-regulated guanine nucleotide exchange factor 3 (EPAC1) (AID 1645881).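 Also: EPAC1 catalysed release of BODIPY-GDP from Rap1B seen as fluorescence loss; nearly all actives have a fitted effect of over 75% in size.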
For assay [8], the target named is Rap guanine nucleotide exchange factor 4 (Homo sapiens) (UniProt Q8WZA2). The assay can be described thus: Confirmatory qHTS for agonist of cAMP-regulated guanine nucleotide exchange factor 4 (EPAC2) (AID 1645884).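 Also: nucleotide exchange releases bodipy-GDP from Rap1 and this lowers its fluorescence; nearly all actives have a fitted effect of over 65% in size.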
The target of assay [9] is Cytochrome P450 3A4 (Homo sapiens) (UniProt P08684). The assay can be described thus: qHTS Assay for Inhibitors and Substrates of Cytochrome P450 3A4 (AID 884). Also: nearly all actives have a fitted effect of over 50% in size. Also: potency is read from the fitted curve at half-maximal effect. The procedure, abridged: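 Luminescent readout of luciferin produced by CYP3A4 (20 nM) dealkylation of Luciferin-PPXE, 25 uM (its KM). NADPH-driven reaction ran 60 min at RT after 10 min compound preincubation; data scaled to 57 uM ketoconazole as 100% inhibition.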

The target of assay [10] is Glutathione peroxidase 1 (Homo sapiens) (UniProt P07203). The assay can be described thus: Primary qHTS Assay for Inhibitors of Recombinant Selenoprotein Glutathione Peroxidase 1 (GPX1) (AID 1845191). Also: nearly all actives have a fitted effect of over 65% in size. The procedure, abridged: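 GR-coupled readout: NADPH consumption tracked by fluorescence, ex 340/em 450 nm, at t=0 and after 15 min at RT. Final mix 10 nM GPX1, 1 mM GSH, 0.5 mM CHP, 0.5 mM NADPH, 100 nM GR, 0.01% BSA, following 30 min enzyme–compound preincubation.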

Assay [11] deals with Phospholipid hydroperoxide glutathione peroxidase GPX4 (Homo sapiens) (UniProt P36969). Briefly: Primary qHTS Assay for Inhibitors of Recombinant Selenoprotein Glutathione Peroxidase 4 (GPX4) (AID 1845192). Also: nearly all actives have a fitted effect of over 65% in size. As to conditions: outcome: dose series up to 50 µM unless noted. The method, boiled down:
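Steps: GPX4 plus compound, 30 min RT; add GR/GSH/NADPH master mix; start with cumene hydroperoxide; read 340/450 nm fluorescence at 0 and 15 min. Finals were 200 nM GPX4, 1 mM GSH, 0.5 mM CHP, 0.5 mM NADPH, 100 nM GR.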

For assay [12], the target named is Rap guanine nucleotide exchange factor 4 (Homo sapiens) (UniProt Q8WZA2). The assay can be described thus: Confirmatory qHTS for antagonist of cAMP-regulated guanine nucleotide exchange factor 4 (EPAC2) (AID 1645885). Also: nearly all actives have a fitted effect of over 25% in size. Also: potency is read from the fitted curve at half-maximal effect.
Assay [13] can be described thus: Confirmation and Secondary Assay for Modulators of Hemoglobin Beta Chain Splicing at IVS2 654 locus (AID 910).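 Also: HeLa cells stably carrying EGFP split by mutant beta-globin IVS2-654 intron.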 The procedure, abridged:
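HeLa cells stably expressing EGFP interrupted by β-globin IVS2-654 intron, seeded overnight in Opti-MEM/2% FCS, then treated 2 days at 37 °C. Restored splicing read as total peak GFP intensity per well by laser scanning cytometry (488 nm excitation, 500–520 nm emission); 500 nM antisense PNA as control.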

Assay [14] can be described thus: Confirmation and Secondary Assay for Modulators of Hemoglobin Beta Chain Splicing at IVS2 705 locus (AID 930).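 Also: HeLa cells stably expressing the EGFP-705 splicing reporter; GFP fluorescence per well restored by corrected splicing of the IVS2-705 intron in EGFP; series mostly up to about 46 µM.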 The method, boiled down:
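Assay measures total GFP intensity per well in HeLa EGFP-705 cells after 2 days with compound; mis-splicing normally truncates EGFP, so fluorescence indicates corrected splicing.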

Assay [15] can be described thus: qHTS Assay for Identification of Small Molecule Antagonists for Thrombopoietin (TPO) Signaling Pathway (AID 918). Also: potency is read from the fitted curve at half-maximal effect; nearly all actives have a fitted effect of over 60% in size. As to conditions: TPO-dependent cell signaling reporter, antagonist mode. The procedure, abridged:
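Inhibition read as reduced luciferase luminescence after 24 h at 37 C in IL-3-deprived Ba/F3 cells carrying human TPO receptor and GPIIb-promoter reporter, stimulated with 26 pM TPO (final, its EC50) alongside compound.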

Assay [16] in a line: Primary qHTS for inhibitors of nuclear receptor binding SET domain protein 2 (NSD2) in an isogenic RCH-ACV NSD2 p.E1099K mutant (9B) (AID 1645876). Also: nearly all actives have a fitted effect of over 70% in size. Also: potency is read from the fitted curve at half-maximal effect.
Assay [17] is described as follows: Primary qHTS for inhibitors of nuclear receptor binding SET domain protein 2 (NSD2) in an RCH-ACV wild type WT cells (2C) (AID 1645877). Also: nearly all actives have a fitted effect of over 70% in size. Also: potency is read from the fitted curve at half-maximal effect.
Assay [18] addresses Cytochrome P450 2C9 (Homo sapiens) (UniProt P11712). Briefly: Cytochrome P450 family 2 subfamily C member 9 (CYP2C9) small molecule antagonists: luciferase biochemical (cell-free) qHTS assay (AID 1645842; active = well fitted curve in the direction sought with a large enough effect in the repeat runs; an effect the other way counts as inactive or inconclusive; also: series mostly up to about 57 µM; nearly all actives have a fitted effect of over 55% in size). The method, boiled down: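 P450-Glo CYP2C9 system: proluciferin substrate with enzyme in mix containing 0.4% BSA, 10 min at room temperature, then NADPH regeneration solution added and incubated 1 h at 37C. Detection reagent stopped reaction; luminescence read after 20 min as RLU.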

Several values for one entry are separate records, joined by “and”; a condition that tells them apart may be missing. Equal values may be shown once. Records with an inconclusive call do not appear. Activity calls are given as the source filed them. Unless noted, calls follow the shape of the dose curve; as a rule, active = well fitted curve in the direction sought with a large enough effect; inconclusive = small, poorly fitted or top-dose-only effect, or another doubt; inactive = no such curve, though single readings can be large; an effect the other way counts as inactive or inconclusive.

Cytochrome P450 2C9 (Homo sapiens), sequence (P11712 whole entry, looked up): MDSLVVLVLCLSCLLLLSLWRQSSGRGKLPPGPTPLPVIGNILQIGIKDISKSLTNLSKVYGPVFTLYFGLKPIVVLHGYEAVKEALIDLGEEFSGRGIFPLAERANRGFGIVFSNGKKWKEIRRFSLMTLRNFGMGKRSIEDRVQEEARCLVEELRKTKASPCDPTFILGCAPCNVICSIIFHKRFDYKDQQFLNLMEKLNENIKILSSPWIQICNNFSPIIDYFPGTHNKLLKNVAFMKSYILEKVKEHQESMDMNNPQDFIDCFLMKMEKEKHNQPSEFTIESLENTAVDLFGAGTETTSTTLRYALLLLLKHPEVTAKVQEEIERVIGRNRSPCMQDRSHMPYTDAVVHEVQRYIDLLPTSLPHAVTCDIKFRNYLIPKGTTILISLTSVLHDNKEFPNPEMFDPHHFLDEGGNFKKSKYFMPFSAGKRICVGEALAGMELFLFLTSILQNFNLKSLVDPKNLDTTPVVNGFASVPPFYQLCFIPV
Rap guanine nucleotide exchange factor 4 (Homo sapiens), sequence (Q8WZA2 whole entry, looked up): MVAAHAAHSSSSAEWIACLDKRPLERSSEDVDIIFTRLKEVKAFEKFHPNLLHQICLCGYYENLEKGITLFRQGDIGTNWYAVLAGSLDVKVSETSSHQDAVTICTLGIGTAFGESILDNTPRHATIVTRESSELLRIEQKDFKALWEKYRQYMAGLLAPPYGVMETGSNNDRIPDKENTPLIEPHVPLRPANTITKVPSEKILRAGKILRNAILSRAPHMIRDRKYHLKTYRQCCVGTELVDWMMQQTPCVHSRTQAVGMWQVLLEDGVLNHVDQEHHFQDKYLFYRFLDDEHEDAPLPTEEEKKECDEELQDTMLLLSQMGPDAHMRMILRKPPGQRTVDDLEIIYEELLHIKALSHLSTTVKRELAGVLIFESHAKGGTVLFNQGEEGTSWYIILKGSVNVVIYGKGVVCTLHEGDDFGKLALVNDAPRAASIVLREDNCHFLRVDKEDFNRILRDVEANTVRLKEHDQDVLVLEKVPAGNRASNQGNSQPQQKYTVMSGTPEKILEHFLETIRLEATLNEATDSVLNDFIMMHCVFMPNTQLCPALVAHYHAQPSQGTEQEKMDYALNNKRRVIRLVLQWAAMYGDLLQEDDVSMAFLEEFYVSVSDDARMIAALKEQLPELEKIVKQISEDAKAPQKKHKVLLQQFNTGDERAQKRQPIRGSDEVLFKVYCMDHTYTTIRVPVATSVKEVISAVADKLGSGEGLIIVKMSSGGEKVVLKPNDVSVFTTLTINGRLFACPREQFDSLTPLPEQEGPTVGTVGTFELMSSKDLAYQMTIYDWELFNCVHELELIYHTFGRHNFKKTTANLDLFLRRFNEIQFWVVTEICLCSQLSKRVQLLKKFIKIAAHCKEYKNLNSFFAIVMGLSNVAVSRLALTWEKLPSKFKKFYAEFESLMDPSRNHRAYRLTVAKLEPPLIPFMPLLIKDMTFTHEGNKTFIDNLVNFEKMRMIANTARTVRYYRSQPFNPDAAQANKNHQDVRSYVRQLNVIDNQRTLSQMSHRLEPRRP
Glutathione peroxidase 1 (Homo sapiens), sequence (P07203 whole entry, looked up): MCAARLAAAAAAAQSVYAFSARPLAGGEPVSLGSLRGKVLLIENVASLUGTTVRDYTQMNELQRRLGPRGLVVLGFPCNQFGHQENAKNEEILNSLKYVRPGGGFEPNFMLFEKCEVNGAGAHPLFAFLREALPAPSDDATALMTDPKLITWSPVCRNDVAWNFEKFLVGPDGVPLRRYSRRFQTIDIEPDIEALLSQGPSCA
Pyruvate kinase PKM (Homo sapiens), sequence (P14618 whole entry, looked up): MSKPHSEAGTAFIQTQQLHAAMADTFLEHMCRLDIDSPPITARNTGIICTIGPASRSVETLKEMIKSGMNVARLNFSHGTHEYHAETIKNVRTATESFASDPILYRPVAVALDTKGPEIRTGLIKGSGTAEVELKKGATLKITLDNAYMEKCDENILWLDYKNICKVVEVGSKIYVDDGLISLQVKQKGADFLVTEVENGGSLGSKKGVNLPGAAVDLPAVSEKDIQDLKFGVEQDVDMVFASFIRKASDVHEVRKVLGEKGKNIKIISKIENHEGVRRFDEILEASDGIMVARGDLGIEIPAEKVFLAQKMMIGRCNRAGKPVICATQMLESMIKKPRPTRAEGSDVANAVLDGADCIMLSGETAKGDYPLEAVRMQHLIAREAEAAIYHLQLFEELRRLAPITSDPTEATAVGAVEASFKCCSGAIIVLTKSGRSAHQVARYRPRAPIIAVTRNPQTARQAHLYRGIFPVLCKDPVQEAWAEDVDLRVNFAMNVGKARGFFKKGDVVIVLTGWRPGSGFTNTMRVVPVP
Muscarinic acetylcholine receptor M1 (Rattus norvegicus), sequence (P08482 whole entry, looked up): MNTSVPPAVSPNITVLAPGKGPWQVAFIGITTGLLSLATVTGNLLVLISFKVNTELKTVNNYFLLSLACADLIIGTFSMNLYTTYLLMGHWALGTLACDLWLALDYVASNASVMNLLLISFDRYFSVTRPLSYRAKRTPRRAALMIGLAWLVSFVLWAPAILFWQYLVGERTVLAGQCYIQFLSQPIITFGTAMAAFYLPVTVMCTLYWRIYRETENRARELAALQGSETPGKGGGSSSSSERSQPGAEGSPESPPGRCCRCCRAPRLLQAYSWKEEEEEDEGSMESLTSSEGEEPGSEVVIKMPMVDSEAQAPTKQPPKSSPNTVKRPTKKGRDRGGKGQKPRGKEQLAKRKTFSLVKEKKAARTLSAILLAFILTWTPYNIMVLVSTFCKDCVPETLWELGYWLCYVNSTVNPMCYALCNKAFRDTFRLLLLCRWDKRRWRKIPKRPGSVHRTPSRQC
Rap guanine nucleotide exchange factor 3 (Homo sapiens), sequence (O95398 whole entry, looked up): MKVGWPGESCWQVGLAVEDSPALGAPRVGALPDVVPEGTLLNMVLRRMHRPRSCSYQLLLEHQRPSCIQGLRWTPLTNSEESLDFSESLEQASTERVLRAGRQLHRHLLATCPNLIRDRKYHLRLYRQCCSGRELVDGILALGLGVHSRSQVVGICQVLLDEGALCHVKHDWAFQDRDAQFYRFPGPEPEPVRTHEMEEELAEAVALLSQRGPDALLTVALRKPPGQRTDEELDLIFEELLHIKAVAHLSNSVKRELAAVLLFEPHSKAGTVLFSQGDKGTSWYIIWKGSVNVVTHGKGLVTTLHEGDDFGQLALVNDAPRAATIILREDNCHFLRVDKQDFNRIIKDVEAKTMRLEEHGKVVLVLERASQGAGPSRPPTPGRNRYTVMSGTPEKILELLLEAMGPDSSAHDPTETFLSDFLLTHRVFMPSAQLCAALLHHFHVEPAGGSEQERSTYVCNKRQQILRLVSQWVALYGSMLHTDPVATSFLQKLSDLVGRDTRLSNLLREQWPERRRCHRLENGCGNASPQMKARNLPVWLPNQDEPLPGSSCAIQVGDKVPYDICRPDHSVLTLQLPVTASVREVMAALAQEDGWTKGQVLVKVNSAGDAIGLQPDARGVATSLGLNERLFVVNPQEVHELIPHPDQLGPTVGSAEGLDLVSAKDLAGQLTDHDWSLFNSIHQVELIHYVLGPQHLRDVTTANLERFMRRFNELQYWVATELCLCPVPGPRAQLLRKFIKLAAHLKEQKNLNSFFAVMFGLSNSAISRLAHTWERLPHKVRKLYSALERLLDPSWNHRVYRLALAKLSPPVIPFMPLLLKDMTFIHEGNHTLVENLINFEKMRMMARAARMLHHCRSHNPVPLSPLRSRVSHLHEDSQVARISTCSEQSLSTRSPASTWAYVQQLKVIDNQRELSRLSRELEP
Cytochrome P450 3A4 (Homo sapiens), sequence (P08684 whole entry, looked up): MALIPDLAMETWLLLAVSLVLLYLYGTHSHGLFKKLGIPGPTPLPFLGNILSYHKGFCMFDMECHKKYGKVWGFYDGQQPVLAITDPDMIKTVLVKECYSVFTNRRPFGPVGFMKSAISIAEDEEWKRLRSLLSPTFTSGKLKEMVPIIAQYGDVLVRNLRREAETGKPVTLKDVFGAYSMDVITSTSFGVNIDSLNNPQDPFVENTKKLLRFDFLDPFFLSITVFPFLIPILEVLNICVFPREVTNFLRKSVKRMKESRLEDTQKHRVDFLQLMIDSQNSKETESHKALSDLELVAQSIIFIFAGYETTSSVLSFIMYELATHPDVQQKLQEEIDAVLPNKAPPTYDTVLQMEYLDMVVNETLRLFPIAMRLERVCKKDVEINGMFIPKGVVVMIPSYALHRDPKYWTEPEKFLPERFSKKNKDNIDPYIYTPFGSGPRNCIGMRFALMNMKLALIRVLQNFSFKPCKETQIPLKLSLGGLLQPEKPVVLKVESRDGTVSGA
Cytochrome P450 2D6 (Homo sapiens), sequence (P10635 whole entry, looked up): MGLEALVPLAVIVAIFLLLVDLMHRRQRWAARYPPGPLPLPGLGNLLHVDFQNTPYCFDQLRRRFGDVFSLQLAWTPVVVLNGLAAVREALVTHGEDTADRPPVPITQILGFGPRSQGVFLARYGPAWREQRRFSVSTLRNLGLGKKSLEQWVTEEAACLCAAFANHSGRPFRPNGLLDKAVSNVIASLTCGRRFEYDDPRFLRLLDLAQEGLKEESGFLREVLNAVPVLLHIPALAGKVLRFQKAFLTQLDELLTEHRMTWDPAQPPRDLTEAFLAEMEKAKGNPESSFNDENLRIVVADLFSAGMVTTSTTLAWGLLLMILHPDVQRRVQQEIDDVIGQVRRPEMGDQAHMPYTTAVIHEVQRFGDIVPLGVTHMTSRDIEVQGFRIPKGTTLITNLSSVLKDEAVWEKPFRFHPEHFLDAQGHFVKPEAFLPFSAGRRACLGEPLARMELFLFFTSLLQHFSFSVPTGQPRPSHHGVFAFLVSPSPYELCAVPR
Phospholipid hydroperoxide glutathione peroxidase GPX4 (Homo sapiens), sequence (P36969 whole entry, looked up): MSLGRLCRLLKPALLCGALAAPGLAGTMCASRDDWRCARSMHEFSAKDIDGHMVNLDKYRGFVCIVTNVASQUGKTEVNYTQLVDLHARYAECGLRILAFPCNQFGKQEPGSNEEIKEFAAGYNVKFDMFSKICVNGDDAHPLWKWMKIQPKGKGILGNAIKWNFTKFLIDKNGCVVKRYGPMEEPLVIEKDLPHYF

As for `N[C@]1(C(=O)O)CCc2cc(C(=O)O)ccc21`, the Potency entry in [1] and in [2] was “inactive” each time.
In the case of `COc1cc(N)c(Cl)cc1C(=O)CCC1CCN(CCNS(C)(=O)=O)CC1`, the Potency in assay [3] was 0.251 µM (active).
`CC(N)=NCCC[C@H](N)C(=O)O`: the Potency result in assay [1] and in [2] was “inactive” each time.
As for `C[C@H](N=C(NC#N)Nc1ccncc1)C(C)(C)C`, the Potency result in assay [4], in [1] and in [2] was “inactive” each time. For the same molecule, in assay [5], the molecule was classed as inactive.
On to `NC[C@](O)(CS(=O)(=O)O)c1ccc(Cl)cc1`, for which the Potency result in [3], in assay [4], in [1] and in assay [2] was “inactive” in each case. Also, in assay [5], the result was inactive.
Regarding `CC(C)(C)NC[C@H](O)COc1cccc2[nH]c(=O)[nH]c12`, in assay [2], the Potency result is “inactive”.
As for `CCC(=O)N[C@@H]1Cc2ccccc2[C@@H](c2ccccc2)C1`, the Potency result in assay [6] was “inactive”. For the same molecule, the result in assay [7] and in [8] was inactive.
With `CNCC[C@H](Oc1ccccc1OC)c1ccccc1`, the Potency is 5.01 µM (active) and 1.26 µM (active) in assay [4]; 14.1 µM (active) in assay [1]; 11.2 µM (active) in assay [2].
For the molecule `N[C@@H](CO)C(=O)O`, in assay [5], the result was inactive.
Consider `N[C@H](Cc1cnc[nH]1)C(=O)O`, for which the Potency entry in [9], in assay [10] and in assay [11] was “inactive” each time.
Consider `C[C@@H](CCc1ccc(O)cc1)NCCc1ccc(O)c(O)c1`, for which the call in assay [5] was inactive.
Consider `O=C(O)[C@H]1CN(CCCP(=O)(O)O)CCN1`, for which the Potency entry in assay [3], in assay [9], in [4] and in assay [1] was “inactive” each time. For the same molecule, in [5], the molecule was called inactive.
Take `CCN(CC)CCOC(=O)C1(c2ccc([N+](=O)[O-])cc2)CCCC1`: the Potency in [4] is 3.98 µM (active) and 5.01 µM (active).
Take `S=C(S)O[C@@H]1C[C@@H]2C[C@H]1[C@@H]1CCC[C@H]21`: the Potency in assay [3] and in assay [9] was 3.98 µM (active) throughout. The Potency entry in [2], in [6] and in assay [12] was “inactive” in each case. Moreover, the result in [7] and in assay [8] was inactive.
With `N[C@H](C(=O)O)[C@@H]1C[C@@H]1C(=O)O`, in [2], the Potency result is “inactive”. The result in assay [5] was inactive.
Turning to `N[C@@H](C(=O)O)c1ccc(C(=O)O)c(C(=O)O)c1`, the Potency in assay [4] was 7.94 µM (active).
On the same count and under the same terms, in the case of `C[C@H](NC[C@H](O)CP(=O)(O)Cc1ccccc1)c1ccc(Cl)c(Cl)c1` it was 0.0501 µM (active).
Take `O=C(O)c1c2ccccc2cc2ccccc12`: the Potency result in assay [9] is “inactive”. Moreover, the molecule was called inactive in [13] and in assay [14].
Take `CC(C)(C)c1ccc(S(=O)(=O)/C=C\C#N)cc1`: the Potency in assay [15] was 0.794 µM (active). The result in [5] was inactive.
In the case of `COc1ccccc1N1CCN(CCCCN2C(=O)CCC2=O)CC1`, the Potency in [3] is 3.98 µM (active).
`COC(=O)C1=C(C)NC(C)=C([N+](=O)[O-])[C@H]1c1ccccc1C(F)(F)F`: the Potency is 15.8 µM (active) and 2 µM (active) in assay [3]; 12.6 µM (active) in assay [9]; 39.3 µM (active) in assay [12]. Moreover, the Potency result in assay [4], in assay [1] and in assay [2] was “inactive” throughout. In addition, the call in [5], in [7] and in assay [8] was inactive.
With `COc1cc(CNC(=O)CCCC/C=C\C(C)C)ccc1O`, the Potency is 2 µM (active) and 1.26 µM (active) in assay [3]; 3.98 µM (active) in assay [9]. Besides, in [6], the Potency entry is “inactive”. Further, the molecule was called inactive in assay [7] and in assay [8].
Turning to `c1ccc(-c2[nH]ncc2-c2ccnc3ccccc23)nc1`, the Potency result in [16], in assay [17] and in [10] was “inactive” in each case.
As for `Cc1nccn1CC1CCC2C(C1=O)c1ccccc1N2C` (stereo unspecified), the Potency entry in assay [18] is “inactive”.
Consider `CCN(CC)CC1CCN(c2ncc3ncnc(Nc4ccc(F)c(Cl)c4)c3n2)CC1`, for which the Potency is 9.2 µM (active) in assay [16] and 16.4 µM (active) in assay [17]. For the same molecule, the Potency result in [10] is “inactive”.
Turning to `CCOC(=O)C1=C(C)NC(C)=C(C(=O)OC)[C@H]1c1cccc([N+](=O)[O-])c1`, the Potency in [3] is 1.58 µM (active) and 158 nM (active). In addition, the result in assay [13], in assay [14] and in [7] was inactive. Moreover, in assay [6], the Potency entry is “inactive”.
Consider `C[C@@H](/C=C\c1cccc(Oc2ccc(F)cc2)c1)N(O)C(N)=O`, for which the Potency is 1.26 µM (active) in assay [9], 25.1 µM (active) in assay [4] and 44.1 µM (active) in assay [12]. Also, the Potency entry in assay [1], in assay [2] and in assay [6] was “inactive” in each case. Besides, the outcome in assay [5] and in assay [7] was inactive.
In the case of `O=C1CC[C@H](C(=O)O)N1`, the Potency entry in [18] was “inactive”.
With `Cc1ccc(-c2nn(C(C)(C)C)c3ncnc(N)c23)cc1`, the Potency in [16] is 7.31 µM (active); in assay [17] it was 11.6 µM (active).

For the origin of these results see PubChem BioAssay (NCATS).
